Assay outcomes deposited in PubChem BioAssay by several laboratories.
CYP2C19 inh – blockers of cytochrome P450 2C19 activity – biochemical, luminescence, ADME assay, primary screen; 96,000 tested, 21% active; CYP2C19 Supersomes, luciferin-H EGE luminescence, 30 min; inhibition, % at 5 µM;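 active = CYP2C19 inhibition above a set limit at 5 µM in the primary screen, cut at about 50% in these data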
CYP2C9 inhib – blockers of cytochrome P450 2C9 activity – biochemical, luminescence, ADME assay, primary screen; P11712; CYP2C9 Supersomes, luciferin-H conversion; inhibition, % at 5 µM; 96,000 tested, 20% active; AID 777, 2007;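 active = blocking of liver enzyme CYP2C9 beyond about 50% at 5 µM, limit read from the data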
Target sequence (P11712 whole entry, looked up): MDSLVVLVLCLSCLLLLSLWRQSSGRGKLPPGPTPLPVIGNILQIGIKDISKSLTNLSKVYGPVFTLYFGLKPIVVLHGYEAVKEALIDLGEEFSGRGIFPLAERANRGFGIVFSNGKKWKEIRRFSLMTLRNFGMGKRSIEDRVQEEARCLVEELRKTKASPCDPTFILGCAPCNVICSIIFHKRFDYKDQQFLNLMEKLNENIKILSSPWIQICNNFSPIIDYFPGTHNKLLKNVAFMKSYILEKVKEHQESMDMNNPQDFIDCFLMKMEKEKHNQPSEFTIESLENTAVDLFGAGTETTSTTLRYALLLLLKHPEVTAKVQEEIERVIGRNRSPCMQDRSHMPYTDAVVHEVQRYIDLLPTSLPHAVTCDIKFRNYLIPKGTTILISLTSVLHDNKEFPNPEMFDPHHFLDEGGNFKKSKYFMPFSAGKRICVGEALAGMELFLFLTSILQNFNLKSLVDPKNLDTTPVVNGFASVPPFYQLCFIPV
CYP2C9 act – human CYP2C9 activators, primary screen, biochemical, luminescence. Cytochrome P450 2C9 (Homo sapiens), P11712. recombinant CYP2C9, luciferin-H conversion; stronger effect = higher value; factor 1 = untreated enzyme, 0 = blocked. activation factor at 5 µM. 96,000 tested, 1.4% active. AID 1024, 2008;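 active = activation factor of 2 or more for CYP2C9 at a 5 µM dose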
sEH activator – soluble epoxide hydrolase activators, primary screen, biochemical, human sEH; Bifunctional epoxide hydrolase 2 (Homo sapiens), P34913; AID 717, 2007; activation, % at 2 µM; 91,000 tested, 0.04% active; purified human sEH enzymatic activity, activator screen; in the data active = activation above about 37%
sEH inh – soluble epoxide hydrolase inhibitors, primary screen, biochemical, human sEH. Bifunctional epoxide hydrolase 2 (Homo sapiens), P34913. recombinant human sEH enzymatic activity assay. inhibition, % at 2 µM. 91,000 tested, 0.34% active. AID 707, 2007; in the data active = inhibition above about 80%
CYP2C19 activ – human CYP2C19 activators, primary screen, biochemical, luminescence | activation factor at 5 µM | 96,000 tested, under 10 active | Cytochrome P450 2C19 (Homo sapiens), P33261 | recombinant CYP2C19, luciferin-H EGE luminescence; stronger effect = higher value; 0 = fully inhibited enzyme, 1 = untreated enzyme;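 active = activation factor of at least 2 at 5 µM in the primary screen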
Hits are given with their value; - = inactive; . = not tested or not shown. This is a sample that favours compounds with a hit; in the whole collection about 27% have one here.

SMILES	CYP2C19 inh	CYP2C9 inhib	CYP2C9 act	sEH activator	sEH inh	CYP2C19 activ
COc1ccc2c(c1OC)C(=O)N(C(C)C(=O)O)C2=O (stereo not given)	-	-	-	-	-	-
Cn1cnnc1SC1CCCCC1NS(=O)(=O)c1ccc(Cl)cc1 (stereo not given)	.	.	.	-	-	.
Cc1ccc(S(=O)(=O)/N=S(/C)c2ccccc2)cc1 (stereo not given)	-	-	-	-	-	-
O=C1Nc2cc(Cl)cnc2N2CCCC12 (stereo not given)	-	83	-	.	.	-
Cc1ccc(-c2cc(C(=O)NCc3ccccn3)c3ccccc3n2)cc1C	-	59	-	-	-	-
C=CC1C(N2CCOCC2)C(C)(C)S1(=O)=O (stereo not given)	-	-	-	.	.	-
O=c1cc(-c2ccccc2)[nH]n1-c1ccc([N+](=O)[O-])cc1	-	-	-	-	-	-
CCOC(=O)N1CCN(CC(=O)Nc2c(C(=O)OC)[nH]c3ccccc23)CC1	-	-	-	-	-	-
CC1=CCC2C(=O)N(c3ccc(C)cc3)C(=O)C2C1 (stereo not given)	64	-	-	-	-	-
O=C(CSc1nnnn1-c1ccccc1)N1CCN(C(=O)c2ccco2)CC1	-	65	-	-	-	-
CCSc1nnc(NC(=O)C(C)(C(F)(F)F)C(F)(F)F)s1	-	75.2	-	.	.	-
Cc1ccc(C)c(N(CC(=O)NC2CCCC2)C(=O)c2cc3cc4cccc(C)c4nc3s2)c1	-	96	-	-	-	-
O=C(CSc1ncnc2sc3c(c12)CCCCC3)NCc1ccco1	-	-	-	-	-	-
O=C(CSc1n[nH]c(-c2ccccc2O)n1)N1CCCc2ccccc21	82	86	-	-	-	-
O=C(COC(=O)c1ccc(Br)o1)NCC1CCCO1 (stereo not given)	-	-	-	-	-	-
COc1ccc(C(OC(=O)c2c(C)noc2C)C(=O)NC2CCCC2)cc1 (stereo not given)	50	80	-	-	-	-
CSCCC1NC(=O)N(CC(=O)Nc2cccc3ccccc23)C1=O (stereo not given)	-	-	-	-	-	-
COc1ccc(N=C2SC(C(=O)Nc3ccc4c(c3)OCO4)CC(=O)N2C)cc1 (stereo not given)	-	72.8	-	-	-	-
CC1(C2(O)CC(c3ccccc3)ON2)CCCCC1 (stereo not given)	54	-	-	-	-	-
COC(=O)c1cc(C#N)c(Oc2ccc(F)cc2)nc1C	53.6	-	-	-	-	-
O=C1CC(N2CCC(c3nc4ccccc4s3)CC2)C(=O)N1 (stereo not given)	-	-	-	-	-	-
Cc1cccc(Nc2nnc(SCc3cn4ccsc4n3)s2)c1	74	57	-	-	-	-
CCn1ncc(C2=NOC(C(=O)Nc3ccc4c(c3)OCO4)C2)c1C (stereo not given)	56	-	-	.	.	-
Cc1ccc(C)c(C(=O)CN2C3=NCCCN3c3ccccc32)c1	-	-	-	-	-	-
CC(=O)c1ccc(NC(=O)c2ccc3nc(-c4ccco4)c(-c4ccco4)nc3c2)cc1	-	-	-	-	-	-
SMILES	CYP2C19 inh	CYP2C9 inhib	CYP2C9 act	sEH activator	sEH inh	CYP2C19 activ
O=C(O)CCCC(=O)Nc1ccccc1C(=O)O	-	-	-	-	-	-
COc1cccc(NS(=O)(=O)c2ccc3c(c2)n(C)c(=O)c(=O)n3C)c1	-	-	-	-	-	-
COC(=O)c1sc(NC(=O)C(C)C)c(C(=O)OC)c1C	53	-	-	-	-	-
CC(C)(C)CC(=O)Nc1cccc2c1CCCC2	-	-	-	-	-	-
CC(NC(=O)CN1C(=O)NC(Cc2ccccc2)(Cc2ccccc2)C1=O)C12CC3CC(CC(C3)C1)C2 (stereo not given)	-	-	-	-	-	-
COc1ccc(C(c2nnnn2CCc2ccccc2)N2CCN(C3CCCC3)CC2)cc1OC (stereo not given)	-	-	-	.	.	-
C(=C\c1nc2ccccc2[nH]1)/c1ccccc1	72	60	-	-	-	-
COCCn1nnnc1C(c1ccc(OC)cc1)N1CCC(C)CC1 (stereo not given)	73	-	-	.	.	-
CNC(=O)NC(=O)CSc1nc2cc(C(=O)OC)ccc2c(=O)n1-c1ccccc1	-	-	-	-	-	-
Cc1ccc2c(c1)cc(CN(CCc1ccccc1)C(=O)N1CCOCC1)c1nnnn12	53	64	-	-	-	-
CCCCn1nnc(NC(=O)c2ccc(-c3ccccc3)cc2)n1	-	-	-	-	-	-
Cc1cccc(-c2nnc(SCc3cc(=O)[nH]c4ccccc34)n2C)c1	83.5	-	2.1	-	-	-
Cc1ccc2nc3c(cc2c1)CN(Cc1ccco1)C(=NCC1CCCO1)S3 (stereo not given)	52	79	-	-	-	-
O=S(=O)(Cc1cccc(F)c1)c1c[nH]c2ccccc12	100	81	-	.	.	-
COc1cccc(CNn2c(-c3cccc(C)c3)nc3ccccc3c2=O)c1O	80	-	-	-	-	-
COc1ccc(-c2nc(-c3cccc(C)c3)nc(Cl)c2C#N)cc1	-	69.0	-	-	-	-
CCCn1c(SCC(=O)Nc2nonc2C)nnc1-c1ccoc1C	53.8	-	-	-	-	-
CC(C)CCn1nnnc1C(c1ccc(N(C)C)cc1)N1CCN(C(=O)c2ccco2)CC1 (stereo not given)	90	66	-	-	-	-
CCn1c(SCC(=O)Nc2cccc(OC)c2)nnc1-c1ccc(Cl)cc1	-	-	-	-	-	-
CCOC(=O)C1CCN(C(=O)c2sc3nc(-c4ccc(F)cc4)cn3c2C)CC1	-	-	-	-	-	-
c1ccc(Cc2nc3ccccc3o2)cc1	-	-	-	-	-	-
COCC(C)OC(=O)C(C#N)c1nc2ccccc2nc1N1CCN(Cc2ccccc2)CC1 (stereo not given)	74	90	-	-	-	-
COCC(=O)NC1CCN(C(=O)Nc2ccc(Br)cc2)CC1	-	-	-	-	-	-
Cc1c(N=Cc2ccc(-c3ccc(Cl)cc3)o2)c(=O)n(-c2ccccc2)n1C	59	-	-	.	.	-
CCC(Sc1ccc2nnc(-c3ccc(F)cc3)n2n1)C(=O)OC (stereo not given)	-	61	-	-	-	-
SMILES	CYP2C19 inh	CYP2C9 inhib	CYP2C9 act	sEH activator	sEH inh	CYP2C19 activ
Cc1nc2ccc(S(=O)(=O)NC(C(=O)N3CCn4c3nc3ccccc34)C(C)C)cc2s1 (stereo not given)	-	-	-	-	-	-
COc1ccc(C2CC(O)(C(C)(C)O)NO2)cc1 (stereo not given)	-	-	-	-	-	-
Cc1cc(NC(=O)CCC(=O)N(CC(=O)NC2CCCC2)Cc2ccccc2Cl)no1	-	58	-	-	-	-
Cc1cc(Cl)c(S(=O)(=O)Nc2ccc3c(c2)OCO3)cc1OCC(N)=O	90	62	-	-	-	-
CN(C(=O)CSc1nc2c(c(=O)[nH]1)CCCC2)C1CCCCC1	-	69	-	-	-	-
COc1ccc(CCNS(=O)(=O)c2ccc3c(c2)OCCO3)cc1OC	84.5	-	-	-	-	-
CCOC(=O)C(NC(=O)c1ccccc1)(OCC1(CC)COC1)C(F)(F)F (stereo not given)	.	.	.	-	-	.
